# TTR transcr act: increases transthyretin transcription | SH-SY5Y TTR promoter Gaussia luciferase, luminescence; 100% = recombinant luciferase protein wells | activation, % at 16.7 µM | actives 1.3% (n = 92,000);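 active = activation above the mean of all tested compounds plus 3 SD, cut at about 9.5% in these data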;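 also: cells exposed to compounds for one day before reading; 0% = median of all test compound wells on the plate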
# HuH7 TTR inh: counter-screen for TTR activators: TTR transcription inhibitors in HuH7 cells. inhibition, % at 16.7 µM. shares compounds with TTR transcr act. HuH7 TTR promoter-Gaussia luciferase reporter, luminescence. actives 4% (n = 1,100);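 active = average inhibition above the solvent-only control wells' mean plus 3 SD, cut at about 15% in these data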;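 also: 0% = cells with DMSO only and 100% = cells with inhibitor control FD; inhibitors lower well luminescence so higher value means more inhibition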
# TTR up confirm: confirmation of human transthyretin transcription activators; shares compounds with TTR transcr act; SHSY5Y TTR promoter Gaussia luciferase, luminescence; 100% = purified Lucia enzyme wells, no cells; activation, % at 16.7 µM; 1,100 tested, under 10 active;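 active = mean activation above a set limit taken from the earlier primary screen, cut at about 11% in these data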;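 also: 0% = DMSO-treated cells and 100% = recombinant Lucia luciferase without cells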
# Active calls of the source: *. The sample as a whole holds a higher share of hits than the screen did.
SMILES,TTR transcr act,others
C=CCn1c(O)c(C(CC)=Nc2ccc(N(C)C)cc2)c(=O)[nH]c1=O,-1,
COC(=O)C1=C(c2ccc(F)cc2OCc2ccccc2)C[C@@H]2CC[C@H]1N2C(=O)NCC1CC1,1,
O=P(/C(=N/O)N1CCOCC1)(N1CCOCC1)N1CCOCC1,12*,HuH7 TTR inh=-10;TTR up confirm=-1
COC(=O)C1=C(c2ccc(F)cc2F)C[C@@H]2CC[C@H]1N2C(=O)NCCOc1ccccc1,-5,
COC12CCC3(CC1C(C)(O)C(C)(C)C)[C@H]1Cc4ccc(OC5OC(C(=O)O)[C@@H](O)C(O)[C@H]5O)c5c4[C@@]3(CCN1CC1CC1)C2O5 (stereo partly drawn),-1,
COc1ccc(C(=O)CC(c2ccc(OC)c(OC)c2)c2c(O)c3ccccc3oc2=O)cc1OC (stereo not drawn),2,
COC(=O)C1=C(c2ccc(OC(F)(F)F)cc2)C[C@@H]2CC[C@H]1N2C(=O)NCC1CC1,-1,
C[C@H]1[C@@H](c2ccccc2)O[C@@H](c2ccccc2Br)N1C,11*,HuH7 TTR inh=-8;TTR up confirm=0
CCC(=NCc1cccnc1)c1c(O)n(-c2ccccc2)c(=O)[nH]c1=O,2,
CCn1c(O)c(/C=N/N2CCOCC2)c(=O)n(CC)c1=S,1,
CN1CC[C@]23c4c5ccc(O)c4OC2C(O)C=CC3[C@H]1C5 (stereo partly drawn),2,
O=C(NCC1=C(c2cccc3ccccc23)C[C@@H]2CC[C@H]1N2Cc1ccco1)c1cccs1,7,
CC(C)[N+]12CCC(CC1)C(C(O)(c1ccccc1)c1ccccc1)C2 (stereo not drawn),-1,
COc1ccc(CN2Cc3cnnn3-c3ccccc3C2C)cc1 (stereo not drawn),4,
Cc1ccc(-n2c(O)c(/C=N/N3CCOCC3)c(=O)[nH]c2=S)cc1,10*,HuH7 TTR inh=10;TTR up confirm=0
COC(=O)C1=C(c2ccc(OC(F)(F)F)cc2)C[C@@H]2CC[C@H]1N2C(=O)NCc1cc(C)oc1C(F)(F)F,-3,
COc1ccccc1-n1c(O)c(/C=N/NC(=S)Nc2ccccc2)c(=O)[nH]c1=S,14*,HuH7 TTR inh=-12;TTR up confirm=0
Cc1cccc(-n2c(O)c(/C=C/C=Nc3ccccc3)c(=O)[nH]c2=O)c1,2,
CCN1CCN(Cc2cc(C(C)(C)C)c(O)c(C(C)(C)C)c2)CC1,0,
CC1CCCN(C(=O)CN2C3CCC2CC(O)(c2ccc(F)cc2)C3)C1 (stereo not drawn),0,
CCn1c(C)c(C(=O)O)c2cc(OC)ccc21,-1,
Brc1csc(N2CCNCC2)n1,0,
Cc1ccc(O)c(CN2CCC3CCC(C3)C2)c1 (stereo not drawn),0,
CCn1c(O)c(/C=N/NC(=O)c2ccccc2)c(=O)[nH]c1=S,8,
Cc1ccc(NP(=O)(c2ccccc2)c2nc3ccccc3s2)cc1 (stereo not drawn),-2,
SMILES,TTR transcr act,others
COc1ccc(Cn2c(O)c(/C=N/NC(=O)c3ccccc3)c(=O)[nH]c2=O)cc1,0,
CS(=O)(=O)c1ccc(C2=C(CNC(=O)c3cccs3)[C@H]3CC[C@@H](C2)N3CCOc2ccccc2)cc1,0,
COC(=O)C1=C(c2ccc(OC(F)(F)F)cc2)C[C@@H]2CC[C@H]1N2C(=O)N1CCOCC1,-1,
CCC(=O)N1N=C(c2c(O)n(CCc3ccccc3)c(=O)[nH]c2=O)CC1c1ccc(OC)c(OC)c1 (stereo not drawn),-1,
CNC(=O)Oc1cccc2c1OC(C)(C)O2,-1,
COC(=O)C1=C(c2cc3ccccc3s2)C[C@@H]2CC[C@H]1N2C,14*,
CC/C(=N\Nc1ccccc1)c1c(O)n(-c2ccc(OC)cc2)c(=O)[nH]c1=O,1,
N=C1c2ccccc2CN1c1ccc(F)c([N+](=O)[O-])c1,-2,
CCOC(=O)[C@]12Cc3cc(C)ccc3[C@H]1N(C1CCCCC1)C(=O)c1cc(OC)ccc12,-7,
CCCCCCC(Cl)(Cn1ccnc1)c1ccccc1 (stereo not drawn),0,
C=CC12CN(C)C3C4COC(CC41)C1(C(=O)Nc4ccccc41)C32 (stereo not drawn),-1,
CN=C1CN=C(c2ccc[nH]2)c2cc(Cl)ccc2N1,-1,
COc1ccc(-n2c(C)cc(C(=O)C[N+]34CCN(CC3)CC4)c2C)cc1,9.9*,HuH7 TTR inh=-8;TTR up confirm=3
CN1C2CCC1CC(=NO)C2,27*,HuH7 TTR inh=-10;TTR up confirm=0
Cn1c(O)c(/C=C2\C=Nc3ccccc32)c(=O)n(C)c1=O,0,
O=c1[nH]c(=S)n(-c2ccc(Cl)cc2)c(O)c1C=Nc1ccc(N2CCOCC2)cc1,-2,
CN(C)C(CNC(=O)Cc1c(Cl)cccc1Cl)c1ccccc1 (stereo not drawn),0,
CC[C@H](C)[C@@H]1OC(=O)[C@H](C(C)C)N(C)C(=O)[C@H](C(C)C)NC(=O)[C@@H](C)[C@@H](CCCC#CBr)OC(=O)[C@H](C(C)C)N(C)C(=O)C2CCCN2C1=O (stereo partly drawn),-4,
COc1cccc(C(=O)C2CCCN(Cc3cnn(C(C)C)c3)C2)c1 (stereo not drawn),11*,HuH7 TTR inh=-16;TTR up confirm=2
O=C(Cc1ccccc1)N1CCN(CCCc2ccccc2)CC1,0,
COC(=O)C1=C(c2ccc3ccccc3c2)C[C@@H]2CC[C@H]1N2C,-3,
CCN[C@@H](C)Cc1cccc(C(F)(F)F)c1,3,
CNC1(c2ccccc2Cl)CCCCC1=O (stereo not drawn),16*,HuH7 TTR inh=-3;TTR up confirm=-1
Oc1ccccc1C1NCc2ccccc2-n2cccc21 (stereo not drawn),1,
CCC(=NCCCn1ccnc1)c1c(O)n(-c2ccc(OC)cc2)c(=O)[nH]c1=O,17*,HuH7 TTR inh=-10;TTR up confirm=1
Cc1nn(C)c(C)c1P(=S)(c1c(C)nn(C)c1C)N(C)C,9.9*,HuH7 TTR inh=-4;TTR up confirm=-1
O=C(O)c1cc2ccccc2n1C1CCN(Cc2ccccc2)CC1,6,
C[C@]12C[C@H](O)[C@@H](O)CC1=CCC1C2CC[C@@]2(C)C1CC[C@@H]2O (stereo partly drawn),0,
Cc1ccc(CC(=O)N2CCN(Cc3ccccc3)CC2)cc1,-1,
CC1(C)C2([N+](=O)[O-])CN3CC1([N+](=O)[O-])CN(C2)C3c1ccccn1 (stereo not drawn),0,

# Assay outcomes: PubChem, The Scripps Research Institute Molecular Screening Center
